{
  "source": "PubChem BioAssay (NCI)",
  "note": "Compounds without any hit were thinned out: in the full panel of roughly 83,000, 20% have a hit.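 The endpoint reported here, percent growth, reads 100 for growth as untreated, 0 for no net growth and -100 for all cells dead.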 Values without a mark were called inactive. Activity calls are given as the source filed them. How the source made its calls: active means growth percent below 10; inactive means the rest.",
  "data": [
    {"tested_on": "HS 578T breast", "assay": "NCI-60 one-dose screen, 48 h (100 = growth as untreated, 0 = no growth, -100 = all killed)", "settings": "10 µM", "values": [
      {"smiles": "CC1(C)CNC(=O)N1", "growth": "98.8%"},
      {"smiles": "Nc1ccn([C@@H]2O[C@H](COP(=O)(O)O[C@@H]3C[C@H](n4cc(F)c(=O)[nH]c4=O)O[C@@H]3COP(=O)(O)O[C@@H]3C[C@H](n4cc(F)c(=O)[nH]c4=O)O[C@@H]3COP(=O)(O)O[C@@H]3C[C@H](n4cc(F)c(=O)[nH]c4=O)O[C@@H]3COP(=O)(O)O[C@@H]3C[C@H](n4cc(F)c(=O)[nH]c4=O)O[C@@H]3COP(=O)(O)O[C@@H]3C[C@H](n4cc(F)c(=O)[nH]c4=O)O[C@@H]3COP(=O)(O)O[C@@H]3C[C@H](n4cc(F)c(=O)[nH]c4=O)O[C@@H]3COP(=O)(O)O[C@@H]3C[C@H](n4cc(F)c(=O)[nH]c4=O)O[C@@H]3COP(=O)(O)O[C@@H]3C[C@H](n4cc(F)c(=O)[nH]c4=O)O[C@@H]3COP(=O)(O)O[C@@H]3C[C@H](n4cc(F)c(=O)[nH]c4=O)O[C@@H]3COP(=O)(O)O[C@@H]3C[C@H](n4cc(F)c(=O)[nH]c4=O)O[C@@H]3COP(=O)(O)OCCOCCOCCOCCOCCOCCO)[C@H](O)C2O)c(=O)n1", "note": "(stereo partly drawn)", "growth": "111%"},
      {"smiles": "CCCCN(CCCC)c1ccc(C(=NC(C)CCCN(CC)CC)c2ccc(N(C)C)cc2)cc1", "note": "(stereo not drawn)", "growth": "-49.8% (active)"},
      {"smiles": "Cc1nc2cc(-n3c(-c4ccc(F)cc4)nc4ccccc4c3=O)ccc2n1Cc1ccccc1", "growth": "5.86% (active)"},
      {"smiles": "CN(C)Cc1cccs1", "growth": "102%"},
      {"smiles": "CCCCCCCCCCCCc1ccc(C(=O)/C=C/C(=O)O)cc1", "growth": "93.7%"},
      {"smiles": "Nc1nsc(C(=O)c2ccc(O)cc2)n1", "growth": "98.1%"},
      {"smiles": "O=C(CSc1nnc(-c2ccc(Cl)cc2)o1)c1ccccc1", "growth": "101%"},
      {"smiles": "NC1CCC(Nc2nc(NCc3ccc(-c4cccs4)nc3)c3ncn(C4CCCC4)c3n2)CC1", "note": "(stereo not drawn)", "growth": "6.97% (active)"},
      {"smiles": "CCCCOCC(=O)NC(NP(=O)(N(C)C)N(C)C)C(Cl)(Cl)Cl", "note": "(stereo not drawn)", "growth": "113%"},
      {"smiles": "CCOc1ccc(-n2cc(-c3ccc(N(C)C)cc3)[n+]3c2CCCCC3)cc1", "growth": "28.5%"},
      {"smiles": "CCC1(C)OC(=O)NC1=O", "note": "(stereo not drawn)", "growth": "109%"},
      {"smiles": "CC(=O)Nc1ccc(Sc2ccc(NC(C)=O)cc2)cc1", "growth": "104%"},
      {"smiles": "O=C1CC[C@@H](C(=O)N[C@H]2CSSC[C@@H](C(=O)NCCc3ccccc3)NC(=O)[C@H](Cc3ccccc3)NC(=O)[C@@H]3CCCN3C(=O)[C@@H]3CCCN3C2=O)N1", "growth": "101%"},
      {"smiles": "O=C1CC(c2cccc(-c3cccnc3)c2)=Nc2ccc(Br)cc2N1", "growth": "27.9%"},
      {"smiles": "Clc1cc(Cl)c(OCCCCCCN2CCNCC2)c(Cl)c1", "growth": "55.3%"},
      {"smiles": "CCCCCC(CCC)COC(=O)c1ccc(OC)cc1", "note": "(stereo not drawn)", "growth": "106%"},
      {"smiles": "O=c1oc2cc(OS(=O)(=O)C3CC3)ccc2c2c1CCCCCC2", "growth": "106%"},
      {"smiles": "C=C1C(=O)O[C@H]2[C@H]1CC/C(COC(=O)OCCCCCOC(=O)OC/C1=C/CC[C@@]3(C)O[C@H]3[C@H]3OC(=O)C(=C)[C@@H]3CC1)=C\\CC[C@@]1(C)O[C@@H]21", "growth": "33.8%"},
      {"smiles": "CCOC(=O)c1c(Cl)c2c(n1Cc1cccc(OC)c1)-c1oncc1CC2", "growth": "-11.2% (active)"},
      {"smiles": "COc1cc2nc(Sc3sc(N)nc3C)n(-c3ccc(Oc4ccccc4)cc3)c(=O)c2cc1OC", "growth": "88.5%"},
      {"smiles": "CCCCCCCCCCN=C(c1ccc(N(C)C)cc1)c1ccc(N(C)C)cc1", "growth": "26.7%"},
      {"smiles": "Cc1cccc2c(Nc3ccc(NS(C)(=O)=O)cc3)c3ccc([N+](=O)[O-])cc3nc12", "growth": "56.6%"},
      {"smiles": "C[C@H](NC(=O)[C@@H]1CSSC[C@@H](NC(=O)Cc2nc3ccccc3cc2O)C(=O)NCC(=O)N1C)c1ccccc1", "growth": "94.2%"},
      {"smiles": "O=C(Nc1ccc(CN2CCOCC2)cc1)c1ccc(-c2cc(Cl)ccc2Cl)o1", "growth": "72.2%"},
      {"smiles": "COc1c(-c2c3sc(=O)[nH]c3nc3c2c(=O)[nH]n3C(C)C)cc2c(c1OC)OCO2", "growth": "99.2%"},
      {"smiles": "COc1ccc(-c2nnc(SCC(=O)c3ccccc3)o2)cc1", "growth": "103%"},
      {"smiles": "S=c1c2ncccc2c(-c2ccccn2)nn1Cc1ccccn1", "growth": "111%"},
      {"smiles": "COc1cc(C2C=C(c3ccc(Cl)c(Cl)c3)N=C3SC(C)=CN32)cc(OC)c1OC", "note": "(stereo not drawn)", "growth": "100%"},
      {"smiles": "O=C(NCCc1nccs1)c1cnc2c(S)cccc2c1", "growth": "21.5%"},
      {"smiles": "N#Cc1c(-c2ccccc2)nc(SCC(=O)N2CCOCC2)[nH]c1=O", "growth": "108%"},
      {"smiles": "CCCCCCN=C(N)CCCCCCCCCCC(N)=NCCCCCC", "growth": "26.6%"},
      {"smiles": "CNC(=O)c1cc(Oc2ccc(NC(=O)Nc3ccc(Cl)c(C(C)(C)C)c3)c(F)c2)ccn1", "growth": "64%"},
      {"smiles": "CN(C)c1ccc2c(c1)OC(N)=C(C#N)C2c1ccc2c(c1)CCO2", "note": "(stereo not drawn)", "growth": "23.1%"},
      {"smiles": "CCc1c(C(=O)NCc2c(O)ccc3cccc(O)c23)[nH]c(C)c1C(C)=O", "growth": "35%"},
      {"smiles": "CC(=O)c1ccc(NCn2nc(-c3ccc(Cl)cc3)oc2=S)cc1", "growth": "96.2%"},
      {"smiles": "COC(=O)c1cnc2c(c1)Oc1ccc(Cl)cc1-c1cc(C)nn1-2", "growth": "56%"},
      {"smiles": "Clc1cc(Cl)c(Cl)c(-c2nc(-c3cccnc3)cs2)c1", "growth": "98.9%"}
    ]}
  ]
}
